According to PubChem BioAssay (NCATS):
Several values for one entry are separate records, joined by “and”; a condition that tells them apart may be missing. Equal entries are not always repeated. Records with an inconclusive call do not appear. Activity calls are given as the source filed them. The call rests on the fitted dose curve.

Assay: qHTS Assay for Lipid Storage Modulators (AID 1519); on activity change, negative = inhibition: on the % scale 0 is the no-effect control and ±100 the full control effect
Details: Drosophila S3 cells, BODIPY lipid droplet/cell ratio, laser cytometry, cells loaded with oleic acid
Text: NIH Molecular Libraries Probe Production Centers Network [MLPCN]
NIH Chemical Genomics Center [NCGC]
Assay Submitter (PI): Beller, Mathias; Max-Planck-Institut fur Biophysikalische Chemie
NCGC Assay Overview: Storing lipids as a reservoir for energy or the anabolism of elementary metabolites is a common feature of probably all cells and is conserved from bacteria to humans. The universal cellular lipid storage organelle is the so-called lipid storage droplet (LD). Although ubiquitous, LDs share a simple structure composed of a hydrophobic core that harbors the storage lipids, which is shielded by a droplet-specific phospholipid monolayer to which proteins are attached. The current model of LD biogenesis involves an incorporation of the lipid core into the membrane leaflets of the endoplasmic reticulum (ER) followed by a subsequent budding-like maturation of a LD, which ultimately pinches off. Once released, LD volume can increase by localized lipogenesis or fusion of existing droplets. Storage lipids are re-mobilized enzymatically by lipase activity. Lipase regulation in the adipocyte is heavily studied and involves multiple components including catecholamine signaling, the LD-associated proteins Perilipin and comparative gene identification-58 (CGI-58) and at least two lipases named hormone sensitive lipase (HSL) and adipocyte triglyceride lipase (ATGL). LD regulation outside of the adipocyte is poorly understood and only few components are known. However, there is an urgent need to learn more about ectopic fat depots as mislocalized storage of lipids, for example in the liver or muscle, is an eminent health problem associated with insulin resistance or the metabolic syndrome. We developed a laser-scanning cytometer assay to enable 1,536-well screening and combined the results of the small molecules screen with an RNAi database based on lipid storage.
NCGC Assay Protocol Summary:
We dispensed 4 uL of cells at 1.25 x 10^6 cells/mL into LoBase Aurora COC 1,536-well plates (black walled, clear bottom) with a bottle-valve solenoid-based dispenser (Aurora) to obtain 5,000 cells/well. Triacsin C (Sigma-Aldrich T-4540), an inhibitor of long-chain fatty acyl CoA synthetase that blocks synthesis of triglycerides, was used as a positive control for lipid under-storage. A total of 23 nL of compound solution of different concentrations were transferred to the assay plates using a Kalypsys pin tool equipped with a 1,536-pin array containing 10-nL slotted pins (FP1S10, 0.457-mm diameter, 50.8 mm long; V&P Scientific). One microliter of oleic acid (400 uM) was added, and the plate was lidded with stainless steel rubber gasket lined lids containing pinholes. […] Fluorescence was detected by excitation of the fluorophores with a 488-nm laser on an Acumen Explorer (TTP Lab Tech). The total intensity in channel 1 (500-530 nm) reflected lipid droplet accumulation. […] The ratio of the total intensity in PMT channel 1 over total intensity of channel 3 was also calculated. Percent activity was computed relative to an internal control (100% inhibited lipid droplet deposition due to the presence of 20 uM Triacsin C), which was added to 32 wells/plate.

[1] = measured here: cell count channel max response
[2] = measured here: lipid channel max response

Structure (SMILES) | activity change, negative = inhibition (at 25.7 µM (top of the series)) | activity change, negative = inhibition (at 57.5 µM (top of the series)) | max response [1] | max response [2]
Cc1cc(NS(=O)(=O)c2ccc(N)cc2)no1 | 0.06% (inactive) | 10.1% (inactive) | 8.41% and 20.8% | 8.63% and 34.6%
CCCOc1ccc(C(=O)OCCN(CC)CC)cc1N | -0.0947% (inactive) |  | 10.6% | 9.95%
Cc1nnc(NS(=O)(=O)c2ccc(N)cc2)s1 | 0.279% (inactive) | 7.74% (inactive) | -3.37% and -1.8% | -7.15% and 7.76%
Clc1ccccc1CN1CCc2sccc2C1 | -0.65% (inactive) |  | -21% | -18.8%
N=C(N)c1ccc(OCCCCCOc2ccc(C(=N)N)cc2)cc1 | -3.38% (inactive) | 3.95% (inactive) | 3.1% and 6.27% | -0.0009% and 12.3%
O=c1oc2c(O)c(O)cc3c(=O)oc4c(O)c(O)cc1c4c23 |  | 8.32% (inactive) | 18.5% | 32.6%
NC(=O)c1cccc(N)c1 |  | 7.95% (inactive) | 35.3% | 59.1%
Oc1c(Cl)cc(Cl)c2cccnc12 |  | -20.1% (inactive) | -11.5% | -27.9%
O=S(=O)(c1cccc2cnccc12)N1CCCNCC1 |  | -2.33% (inactive) | 9.76% | 6.29%
CC1=C(C(=O)O)N2C(=O)[C@@H](NC(=O)C(N)c3ccccc3)[C@H]2SC1 (some centres not stated) |  | 1.54% (inactive) | -18.2% | -16%
Nc1nc(N)c2nc(CNc3ccc(C(=O)NC(CCC(=O)O)C(=O)O)cc3)cnc2n1 (configuration not stated) |  | 6.58% (inactive) and 1.3% (inactive) | 6.78% and -3.02% | 18.5% and 0.109%
CCN1CCCC1CNC(=O)c1cc(S(N)(=O)=O)ccc1OC (configuration not stated) |  | 2.89% (inactive) | 2.98% | 5.52%
COC(=O)Nc1nc2ccc(Sc3ccccc3)cc2[nH]1 |  | 4.46% (inactive) | -3.56% | 3.98%
